Sampled rows, rich in hits. Any-hit rate of the full collection: about 10%.
JMJD2A Tudor: JMJD2A Tudor domain (human) inhibition. Potency, µM (doses to about 114 µM), inactives show at the top dose activity change, negative = inhibition, actives largely listed as inhibitors. actives 4.4% (n = 390,000). AlphaScreen JMJD2A-Tudor / H3K4me3 peptide binding. O75164; note: % is set by controls: 0 for no effect and ±100 for the full control effect; nearly all actives have a fitted effect of over 50% in size
GLS inhibitor: blocks human kidney-isoform glutaminase activity; O94925; Potency, µM (highest dose often 45.5 µM), inactives show top-dose activity change, negative = inhibition, usual class: inhibitors; GLS enzymatic activity, qHTS titration; actives 0.21% (n = 410,000); note: % is set by controls: 0 for no effect and ±100 for the full control effect
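Assay buffer: 45 mM KH2PO4 pH 8.2, 0.02% Tween-20. hKGA acts on L-glutamine (1 mM solution added); product glutamate is reported by an oxidase/peroxidase Amplex Red coupling, with fluorescence taken at baseline and 30 min.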
G9a block: blocks human histone lysine methyltransferase G9a. Q96KQ7. G9a H3K9 monomethylation, AlphaScreen, 2 h. Potency, µM (doses to about 102 µM), without a hit: top-dose activity, negative = inhibition, hits mostly inhibitors. actives 8.8% (n = 350,000). AID 504332; note: % is set by controls: 0 for no effect and ±100 for the full control effect; nearly all actives have a fitted effect of over 75% in size
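Step 1: enzyme (final 20 nM) with compound, 15 min RT. Step 2: substrate peptide 500 nM and SAM 20 uM, 2 h RT. Step 3: anti-H3K9me1 antibody and AlphaScreen beads, 10 min, then plate read.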
HP1b chromo inh: blocks HP1-beta chromodomain binding to methylated histone tails | P83916 | AlphaScreen HP1-beta / biotin-H3K9me3 peptide binding | Potency, µM (series often up to 114 µM), for the others: top-dose activity change, negative = inhibition, usual class: inhibitors | actives 0.56% (n = 390,000) | AID 540317; note: nearly all actives have a fitted effect of over 70% in size
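Compound inhibition of the preformed complex between 50 nM HP1-beta and 50 nM biotinylated H3K9me3 peptide was read by AlphaScreen. Buffer was PBS pH 7.4 with 0.01% Tween-20. Incubations ran 30 min at room temperature, with 10 ug/mL donor/acceptor beads.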
BAZ2B block: BAZ2B (human) inhibition; AlphaScreen BAZ2B-H3K14Ac peptide displacement; Potency, µM (highest dose often 114 µM), without a hit: top-dose activity change, negative = inhibition, usual class: inhibitors; actives 4.4% (n = 360,000); note: % is set by controls: 0 for no effect and ±100 for the full control effect; nearly all actives have a fitted effect of over 60% in size
Target sequence (Q9UIF8 whole entry, looked up): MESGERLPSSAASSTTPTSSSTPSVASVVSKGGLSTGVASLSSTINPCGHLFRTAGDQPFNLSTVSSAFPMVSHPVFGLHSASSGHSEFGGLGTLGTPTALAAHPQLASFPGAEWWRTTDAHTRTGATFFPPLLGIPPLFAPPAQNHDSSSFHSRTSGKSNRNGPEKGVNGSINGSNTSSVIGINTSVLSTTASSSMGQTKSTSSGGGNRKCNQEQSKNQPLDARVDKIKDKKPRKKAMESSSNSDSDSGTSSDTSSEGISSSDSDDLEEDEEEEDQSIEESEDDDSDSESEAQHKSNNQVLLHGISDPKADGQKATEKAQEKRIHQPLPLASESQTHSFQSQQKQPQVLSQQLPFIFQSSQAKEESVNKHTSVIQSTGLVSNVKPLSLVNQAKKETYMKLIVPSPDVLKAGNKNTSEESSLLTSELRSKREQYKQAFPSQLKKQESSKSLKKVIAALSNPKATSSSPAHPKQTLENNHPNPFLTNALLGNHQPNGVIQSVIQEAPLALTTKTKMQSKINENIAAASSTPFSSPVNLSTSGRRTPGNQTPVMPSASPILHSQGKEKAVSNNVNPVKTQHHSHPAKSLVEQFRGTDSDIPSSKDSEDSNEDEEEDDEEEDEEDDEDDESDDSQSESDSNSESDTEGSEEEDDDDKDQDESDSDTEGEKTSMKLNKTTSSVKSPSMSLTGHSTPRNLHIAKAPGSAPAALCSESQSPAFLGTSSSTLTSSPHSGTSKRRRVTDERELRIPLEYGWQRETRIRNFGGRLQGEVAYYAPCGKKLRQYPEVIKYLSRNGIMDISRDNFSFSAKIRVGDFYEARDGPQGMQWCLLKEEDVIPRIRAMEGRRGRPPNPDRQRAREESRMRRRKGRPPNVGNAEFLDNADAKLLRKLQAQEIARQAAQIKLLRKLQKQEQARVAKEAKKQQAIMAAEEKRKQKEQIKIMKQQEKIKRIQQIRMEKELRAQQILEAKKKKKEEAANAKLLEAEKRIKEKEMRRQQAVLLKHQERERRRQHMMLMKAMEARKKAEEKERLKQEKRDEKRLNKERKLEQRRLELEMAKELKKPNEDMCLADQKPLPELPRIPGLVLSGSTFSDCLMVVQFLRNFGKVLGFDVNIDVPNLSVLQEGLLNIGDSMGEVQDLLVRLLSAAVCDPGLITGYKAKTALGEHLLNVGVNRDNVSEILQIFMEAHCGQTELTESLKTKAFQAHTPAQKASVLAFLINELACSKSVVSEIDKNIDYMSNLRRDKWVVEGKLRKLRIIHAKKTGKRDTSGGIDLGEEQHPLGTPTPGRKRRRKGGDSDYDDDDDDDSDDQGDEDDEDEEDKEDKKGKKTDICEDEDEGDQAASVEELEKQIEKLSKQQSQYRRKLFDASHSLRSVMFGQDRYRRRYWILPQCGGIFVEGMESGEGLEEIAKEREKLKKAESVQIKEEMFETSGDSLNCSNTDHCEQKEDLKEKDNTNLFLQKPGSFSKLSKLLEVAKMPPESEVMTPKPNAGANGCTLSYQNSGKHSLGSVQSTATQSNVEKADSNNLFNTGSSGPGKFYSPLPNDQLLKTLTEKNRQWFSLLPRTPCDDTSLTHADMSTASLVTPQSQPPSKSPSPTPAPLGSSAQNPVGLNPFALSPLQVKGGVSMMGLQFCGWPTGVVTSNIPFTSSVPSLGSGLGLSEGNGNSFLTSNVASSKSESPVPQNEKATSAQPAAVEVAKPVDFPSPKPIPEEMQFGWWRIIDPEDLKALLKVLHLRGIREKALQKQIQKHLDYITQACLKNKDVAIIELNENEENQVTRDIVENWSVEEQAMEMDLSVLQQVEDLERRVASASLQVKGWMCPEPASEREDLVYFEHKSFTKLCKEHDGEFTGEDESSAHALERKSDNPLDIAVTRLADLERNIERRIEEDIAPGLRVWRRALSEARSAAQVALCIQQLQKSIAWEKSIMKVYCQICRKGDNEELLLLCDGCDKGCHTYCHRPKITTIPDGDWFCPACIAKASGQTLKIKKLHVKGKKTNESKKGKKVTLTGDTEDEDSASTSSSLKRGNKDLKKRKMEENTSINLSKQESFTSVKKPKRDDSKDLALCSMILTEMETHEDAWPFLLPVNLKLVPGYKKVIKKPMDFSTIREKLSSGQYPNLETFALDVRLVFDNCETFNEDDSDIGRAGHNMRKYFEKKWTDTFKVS
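Protein-peptide AlphaScreen: BAZ2B 50 nM, b-H3K14Ac 50 nM, 1x PBS pH 7.4 + 0.01% Tween-20. Preincubation 30 min RT; cpd 30 min RT (top 110 uM); beads 20 min RT, light-protected.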
* hit, by the source's call; ? = inconclusive; nt = not tested or not shown; ! = not confirmed by another sample; [ ] = dose if it differs, or a comment. Calls come from the whole dose curve; as a rule, active = well fitted curve in the direction sought with a large enough effect; inconclusive = small, poorly fitted or top-dose-only effect, or another doubt; inactive = no such curve, though single readings can be large; an effect the other way counts as inactive or inconclusive. Potency is the fitted concentration of half-maximal effect.

SMILES	JMJD2A Tudor	GLS inhibitor	G9a block	HP1b chromo inh	BAZ2B block
Cc1cc(Sc2nc(N)ncc2[N+](=O)[O-])ncn1	1%	-9%	32µM*	33%	?
O=C(O)CCC(=O)NNC(=O)c1ccc(Br)cc1	-11%	11%	6%[59 µM]	24%	3%
COc1ccc(CNCc2ccc3ccccc3c2)c(OC)c1	35µM*	1%	11µM*	?	?
COc1cccc(Oc2ccc(C(F)(F)F)cc2NC(=O)C2=COCCO2)c1	15%	-4%	56%	58%	41%
O=C(Nc1ccc(N2CCOCC2)c(Cl)c1)c1cccc(-n2cnnc2)c1	-11%	2%	21%	17%	-5%
NCCN1C(=O)S/C(=C\c2ccc3c(c2)OCO3)C1=O	-6%	1%	45µM*	-8%	-17%
O=C(NCCCN1CCCC1=O)c1cccs1	-10%	5%	-4%[12.7 µM]	12%	0%
C=CCN1CCN(C(c2ccccc2)c2nnnn2CCC(C)C)CC1 (stereo unspecified)	3.2µM*	?	50µM*	51%	?
O=C(/C=C/c1cccc([N+](=O)[O-])c1)NCCSCc1c(Cl)cccc1Cl	-15%	-6%	?	10%	-31%
CCOc1cc(/C=N/Nc2nc(C)cc(=O)[nH]2)ccc1O	-14%	31%	-35%[2.33 µM]	39%	-9%
CN(C)CCCNC(=O)c1ccccc1Oc1ccccc1	3%	18%	nt	24%	3%
COc1ccc(CN2CC(=O)N(c3cc(Cl)ccc3C)C2=S)cc1OC	-31%	13%	71µM*	7%	4%
CCOc1ccc(C=NNc2ccc(S(=O)(=O)Nc3ccccc3C(=O)O)cc2[N+](=O)[O-])cc1OC	20µM*	-14%	nt	?	nt
O=[N+]([O-])c1nn(-c2ccc3c(c2)OCCO3)n(O)c1=NC1CCCCCC1	22µM*	3%	13µM*	?	14µM*
CCOC(=O)c1c(C)[nH]c(C)c1S(=O)(=O)N(C)CC(=O)NCc1cccc(C)c1	-14%	-4%	33%	15%	-23%
Cc1ccc(S(=O)(=O)Nc2ccc3c(c2)ncn3C(C)(C)C)cc1	-3%	-5%	-2%[59 µM]	32%	-3%
CCn1c(CSc2nc3ccccc3s2)nnc1SCC(=O)c1ccc2c(c1)OCCO2	79µM*	5%	?	29%	3%
Cc1ccc(S(=O)(=O)N2CCCC2C(=O)OCc2ccco2)cc1 (stereo unspecified)	56µM*	-9%	?	5%	50µM*
O=C(O)C1=C[C@H](c2ccc(F)cc2)C[C@H](OCCCCO)O1	-24%	-5%	-28%[12.7 µM]	58%	79µM*
CC1=C(C(=O)OCC(Cl)(Cl)Cl)N2C(=O)C(NC(=O)Cc3ccccc3)C2SC1 (stereo unspecified)	-6%	-12%	40µM*	21%	2%
CCOC(=O)C1=C(N)n2c(s/c(=C\c3ccco3)c2=O)=C(C(=O)OCC)C1c1ccco1 (stereo unspecified)	?	4%	?	-18%	7.9µM*
O=C1c2ccccc2-c2onc3ccc(NCCCn4ccnc4)c1c23	50µM*	-26%	-26%[12.7 µM]	?	14µM*
COc1ccc([C@@H]2CC(=O)c3c(O)cc(O[C@@H]4O[C@H](CO[C@@H]5O[C@@H](C)[C@H](O)[C@@H](O)[C@H]5O)[C@@H](O)[C@H](O)[C@H]4O)cc3O2)cc1O	?	?	-27%[12.7 µM]	-14%	50µM*
C=CCn1c(Sc2ccccc2)nc2c1c(=O)[nH]c(=O)n2C	5%	4%	4%[59 µM]	35%	5%
Nc1ccc(-c2nc3ccc(N)cc3[nH]2)cc1	56µM*	27%	-39%	?	?
SMILES	JMJD2A Tudor	GLS inhibitor	G9a block	HP1b chromo inh	BAZ2B block
CCOC(=O)C1=C(CN2CCSCC2)NC(=O)NC1c1cccc([N+](=O)[O-])c1 (stereo unspecified)	1%	0%	?	31%	3%
CCOc1ccccc1CNC(=O)c1ccc(NC(=O)C2=C(C)OCCS2)cc1	-34%	-10%	32µM*	29%	?
COc1ccccc1CNC(=O)c1oc2ccc(S(=O)(=O)N3CCCC3)cc2c1C	-8%	0%	-44%[59 µM]	14%	-4%
COc1ccc(NC(=O)CSc2nc(-c3ccco3)nc3cc(=O)[nH]n23)cc1Cl	45µM*	-18%	8%	-3%	79µM*
Cc1ccc(C(=O)N[C@@H](C)CN2C3=NC[C@H](C(C)C)N3C[C@H]2Cc2ccc(O)cc2)cc1Br	79µM*	13%	?	-8%	-35%
Cc1cccc2c1CC(C)(C)NC2=C(C#N)C#N	-8%	-3%	-6%	13%	-2%
Nc1nonc1-n1nnc(C(=O)N/N=C/c2ccc(OCc3ccccc3)cc2)c1CNc1ccccc1	7%	-25%	34%	31%	-5%
Cc1ccc(S(=O)(=O)/N=C(/Sc2ccccc2C(=O)O)c2ccccc2)cc1	-22%	-7%	nt	22µM*!	-22%
Cc1c(C)n(Cc2ccc(F)cc2)c2ccc(C(=O)N3CCN(c4ccccn4)CC3)cc12	?	2%	32µM*	-21%[57 µM]	?
CN(NC(=O)NN)c1ncc(C(F)(F)F)cc1Cl	28%	nt	28%	41%	-2%
O=C(C[n+]1cc(Br)cc2ccccc21)c1ccc(Cl)cc1	?	2%	50µM*	-20%	-29%
CCCOC(=O)CSC1=C(C#N)C(c2ccc3c(c2)OCO3)CC(=O)N1 (stereo unspecified)	-5%	-3%	-7%	16%	-2%
N#CC1=C(N)NC(SCc2ccc(Br)cc2)=C(C#N)C12CCCCC2	?	5%	?	-4%	?
CCc1ccc(CN(C)CCc2ccccn2)cc1	4µM*	-5%	?	?	45µM*
COc1cccc2cc(C(C)N(CCCN3CCOCC3)C(=S)Nc3ccc(C)c(C)c3)oc12 (stereo unspecified)	-28%	4%	?	17%	?
O=S(=O)(NC1CCCCC1Oc1ccccc1)c1ccc(Cl)cc1 (stereo unspecified)	34%	0%	36%[59 µM]	53%	16%
COC(=O)C1=C(C)N(Cc2ccco2)C(=O)C1	-13%	?	?	24%	0%
O=C(NCCN1CCN(Cc2ccccc2)CC1)C1c2ccccc2C(=O)N2CCc3ccccc3C12 (stereo unspecified)	2%	-5%	3%	25%	4%[57.1 µM]
O=C(Nc1nnc(C2=COCCO2)o1)c1ccc(Cl)cc1	79µM*	0%	-11%[59 µM]	33%	56µM*
C=CCn1c(COC)nnc1SCC(=O)c1ccc(F)cc1	40µM*	-1%	3.5µM*	-41%	26%
COc1cc2sc3cc(NCc4ccc5c(c4)OCO5)ccc3c(=O)c2cc1OC	-15%	16%	nt	32%	nt

High-throughput results deposited in PubChem BioAssay by National Center for Advancing Translational Sciences (NCATS).
